# Where a name gives a salt, the structure may show the parent alone.
# Tested on: Saccharomyces cerevisiae BY4741 SeMeCo community
# Test: z-score of subpopulation abundance vs DMSO median, subpopulation auxotrophic for HLUM; higher = larger share of this subpopulation than in DMSO controls
# Conditions: 10 µM; 24 h; SM minimal medium; subpopulation (auxotrophy): HLUM
# Description: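 Fluorescent four-plasmid SeMeCo (self-establishing metabolically cooperating S. cerevisiae BY4741 community; plasmids pH-mRuby2, pL-mWasabi, pU-eCFP, pM-TagRFP657) was grown 24 h in minimal SM medium with each Selleck FDA-approved drug at 10 µM in 384-well plates. Cells were fixed and imaged by high-content confocal microscopy. For each auxotrophic subpopulation (and the prototroph), a z-score gives the deviation from the DMSO vehicle-control population median.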
row,Structure (SMILES),z-score of subpopulation abundance
1,C=CC[C@@H]1/C=C(\C)C[C@H](C)C[C@H](OC)[C@H]2O[C@@](O)(C(=O)C(=O)N3CCCC[C@H]3C(=O)O[C@H](/C(C)=C/[C@@H]3CC[C@@H](O)[C@H](OC)C3)[C@H](C)[C@@H](O)CC1=O)[C@H](C)C[C@@H]2OC [Tacrolimus (FK506)],2.77
2,OC(c1ccccc1)(c1ccccc1)C12CC[N+](CCOCc3ccccc3)(CC1)CC2 [Umeclidinium bromide],-0.28
3,Cc1onc(-c2c(Cl)cccc2Cl)c1C(=O)N[C@@H]1C(=O)N2[C@@H]1SC(C)(C)[C@@H]2C(=O)O [Dicloxacillin Sodium],1.07
4,CN(C)CCC[C@@]1(c2ccc(F)cc2)OCc2cc(C#N)ccc21 [Escitalopram Oxalate],0.18
5,NC[C@@H]1O[C@H](O[C@H]2[C@@H](O)[C@H](O[C@@H]3[C@@H](O)[C@H](N)C[C@H](N)[C@H]3O[C@H]3O[C@H](CN)[C@@H](O)[C@H](O)[C@H]3N)O[C@@H]2CO)[C@H](N)[C@@H](O)[C@@H]1O [Neomycin sulfate],0.16
6,CCCN(CCC)CCc1cccc2c1CC(=O)N2 [Ropinirole HCl],0.64
7,COc1cc2c(cc1OC)C(=O)C(CC1CCN(Cc3ccccc3)CC1)C2 (stereo not given) [Donepezil],0.22
8,CC(=O)OC(C)C[N+](C)(C)C (stereo not given) [Methacholine chloride],0.95
9,NC(=NCCCCCCN=C(N)N=C(N)Nc1ccc(Cl)cc1)N=C(N)Nc1ccc(Cl)cc1 [Chlorhexidine?2HCl],4.27
10,O=C(O)CCC(=O)Nc1ccc(S(=O)(=O)Nc2nccs2)cc1 [Succinylsulfathiazole],-0.62
11,CN1C(C(=O)Nc2ccccn2)=C(O)c2ccccc2S1(=O)=O [Piroxicam],-0.92
12,NC(=O)OCC(COC(N)=O)c1ccccc1 [Felbamate],-0.68
13,CCC(=O)NS(=O)(=O)c1ccc(-c2c(-c3ccccc3)noc2C)cc1 [Parecoxib],-0.37
14,C#C[C@]1(O)CC[C@H]2[C@@H]3CCc4cc(OC)ccc4[C@H]3CC[C@@]21C [Mestranol],0.02
15,CNCC[C@H](Oc1cccc2ccccc12)c1cccs1 [Duloxetine HCl],0.03
16,OCCN(CCO)c1nc(N2CCCCC2)c2nc(N(CCO)CCO)nc(N3CCCCC3)c2n1 [Dipyridamole],-1.34
17,O=C(Cn1ccnc1[N+](=O)[O-])NCc1ccccc1 [Benznidazole],-0.21
18,O=C1CN2Cc3c(ccc(Cl)c3Cl)N=C2N1 [Anagrelide HCl],0.12
19,C1N2CN3CN1CN(C2)C3 [Methenamine],-0.16
20,COc1cc(Cc2cnc(N)nc2N)cc(OC)c1OC [Trimethoprim],-0.22

row,Structure (SMILES),z-score of subpopulation abundance
1,Nc1ccc(S(=O)(=O)Nc2ccccn2)cc1 [Sulfapyridine],-0.89
2,Nc1nc2c(ncn2COCCO)c(=O)[nH]1 [Aciclovir],0.48
3,CC(=O)O[C@H]1C[C@@]2(C)[C@@H](C[C@@H](O)[C@H]3[C@@]4(C)CC[C@@H](O)[C@@H](C)[C@@H]4CC[C@@]32C)/C1=C(\CCC=C(C)C)C(=O)O [Fusidate Sodium],-0.08
4,CCCCCCCCCCCCCCCC[N+](C)(C)C [Cetrimonium Bromide (CTAB)],29.4
5,CCOc1ccc(NC(C)=O)cc1 [Phenacetin],0.17
6,O=C(O)c1cc(-c2ccc(F)cc2F)ccc1O [Diflunisal],-0.39
7,Nc1nc2c(ncn2COC(CO)CO)c(=O)[nH]1 [Ganciclovir],-0.89
8,COc1ncnc(NS(=O)(=O)c2ccc(N)cc2)c1OC [Sulfadoxine],0.32
9,O=C(O)C[C@H](O)C[C@H](O)/C=C/c1c(C2CC2)nc2ccccc2c1-c1ccc(F)cc1 [Pitavastatin Calcium],1.55
10,CN(C)[C@@H](CCOc1cccc2ccccc12)c1ccccc1 [Dapoxetine HCl],-0.01
11,OCCOCCN1CCN(C2=Nc3ccccc3Sc3ccccc32)CC1 [Quetiapine Fumarate],0.41
12,CC1=CC[C@@](O)(C(C)C)CC1 [Terpinen-4-ol],0.81
13,NC(=O)c1cn(Cc2c(F)cccc2F)nn1 [Rufinamide],0.29
14,CC#C[C@]1(O)CC[C@H]2[C@@H]3CCC4=CC(=O)CCC4=C3[C@@H](c3ccc(N(C)C)cc3)C[C@@]21C [Mifepristone],-0.67
15,CCC(C)n1ncn(-c2ccc(N3CCN(c4ccc(OCC5COC(Cn6cncn6)(c6ccc(Cl)cc6Cl)O5)cc4)CC3)cc2)c1=O (stereo not given) [Itraconazole],7.85
16,"C[C@H](Nc1ncnc2nc[nH]c12)c1cc2cccc(Cl)c2c(=O)n1-c1ccccc1 [Duvelisib (IPI-145, INK1197)]",0.98
17,NC1CCN(c2nc3c(cc2F)c(=O)c(C(=O)O)cn3-c2ccc(F)cc2F)C1 (stereo not given) [Tosufloxacin p-Toluenesulfonate Hydrate],-0.36
18,Clc1ccc(COC(Cn2ccnc2)c2ccc(Cl)cc2Cl)cc1 (stereo not given) [Econazole nitrate],9.87
19,NC(=O)[C@@H]1CC[C@@H]2CN1C(=O)N2OS(=O)(=O)O [Avibactam sodium],1.05
20,O=C(Nc1ccc(Oc2ccc(Cl)cc2)c(Cl)c1)c1cc(I)cc(I)c1O [Rafoxanide],0.01

# Reference: the supplement of paper PMC8975748
